Mac1 fbg inh = blocks human CD11b/CD18 adhesion to fibrinogen | inhibition, % at 10 µM | hit rate 0.54% among 93,000 | P05107+P11215 | K562 CD11b/CD18 adhesion to fibrinogen, ATPlite luminescence; Mn2+ added to activate the integrin | AID 1497;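 active = primary inhibition of 50% or more at 10 µM, then 40% or more on retest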
CYP2C19 inh = human CYP2C19 inhibition; P33261; inhibition, % at 5 µM; AID 778; hit rate 21% among 96,000; CYP2C19 Supersomes, luciferin-H EGE luminescence, 30 min;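 active = CYP2C19 inhibition above a set limit at 5 µM in the primary screen, cut at about 50% in these data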
Target sequence (P33261 whole entry, looked up): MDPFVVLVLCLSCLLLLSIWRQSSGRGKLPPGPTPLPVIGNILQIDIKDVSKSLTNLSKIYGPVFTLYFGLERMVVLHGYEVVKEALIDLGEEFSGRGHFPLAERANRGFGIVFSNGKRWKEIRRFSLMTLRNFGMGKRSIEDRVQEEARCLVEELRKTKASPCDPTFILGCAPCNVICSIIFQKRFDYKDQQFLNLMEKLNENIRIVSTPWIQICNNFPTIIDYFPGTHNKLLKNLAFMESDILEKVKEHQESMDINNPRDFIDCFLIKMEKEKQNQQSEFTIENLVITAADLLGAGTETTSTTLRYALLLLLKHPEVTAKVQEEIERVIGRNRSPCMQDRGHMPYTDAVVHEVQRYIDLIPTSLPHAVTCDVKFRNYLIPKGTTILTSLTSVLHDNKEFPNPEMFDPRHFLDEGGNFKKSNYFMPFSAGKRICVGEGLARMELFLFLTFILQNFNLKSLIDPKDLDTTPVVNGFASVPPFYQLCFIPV
CYP2C19 act = cytochrome P450 2C19 (human) activation. P33261. recombinant CYP2C19, luciferin-H EGE luminescence; hits give high values; 0 = fully inhibited enzyme, 1 = untreated enzyme. activation factor at 5 µM. 96,000 tested, under 10 active. AID 1025;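 active = activation factor of at least 2 at 5 µM in the primary screen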
Mac1 fbg enh = enhancers of human CD11b/CD18 binding to fibrinogen; P05107+P11215; activation, % at 10 µM; hit rate 0.07% among 93,000; K562 CD11b/CD18 adhesion to fibrinogen, ATPlite luminescence;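 active = 10 µM primary screen giving 50% or more activity, confirmed by 40% or more on retest at that dose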
CYP2C9 act = increases human cytochrome P450 2C9 activity; AID 1024; recombinant CYP2C9, luciferin-H conversion, luminescence; hits give high values; factor 1 = untreated enzyme, 0 = blocked; activation factor at 5 µM; hit rate 1.4% among 96,000; P11712;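 active = activation factor of 2 or more for CYP2C9 at a 5 µM dose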
CYP2C9 inhib = blocks human cytochrome P450 2C9. inhibition, % at 5 µM. P11712. hit rate 20% among 96,000. CYP2C9 Supersomes, luciferin-H conversion, luminescence;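 active = blocking of liver enzyme CYP2C9 beyond about 50% at 5 µM, limit read from the data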
Of the large screens only hits and unclear results are named; the others gave an inactive call. Compounds with a hit are over-represented: about 28% of the library has one in this group of screens.

Cc1occc1-c1nnc(SCC(=O)Nc2nccs2)n1Cc1ccco1	CYP2C19 inh 72, CYP2C9 inhib 55
O=C(Cn1nnc(-c2ccccc2)n1)Nc1ccc2c(c1)OCO2	none
Cc1cc(C)n(S(=O)(=O)c2ccc(Cl)c(Cl)c2Cl)n1	CYP2C19 inh 69
Cc1c(C(=O)N2c3ccccc3Sc3ccccc32)cccc1[N+](=O)[O-]	none (no result: CYP2C19 inh, CYP2C19 act, CYP2C9 act, CYP2C9 inhib)
Cc1ccc(NC(=O)CS(=O)CC(=O)NCC2CCCO2)cc1 (stereo unspecified)	none
Cc1ccccc1-c1nnc(SCC(=O)Nc2ccc3c(c2)OCCO3)n1N	CYP2C9 inhib 73.0
Cn1cnc2c1c(=O)n(CC(O)CO)c(=O)n2C (stereo unspecified)	none
O=C(COc1ccc2oc(-c3ccccc3)cc(=O)c2c1)NCc1ccco1	CYP2C9 inhib 58
COc1cc(C(=O)NC2=NCCS2)cc(OC)c1OC	none
CCOC(=O)Cc1csc(/N=C/c2c(O)n(-c3ccc(C)c(C)c3)c(=O)c3ccccc23)n1	none (no result: CYP2C19 inh, CYP2C19 act, CYP2C9 act, CYP2C9 inhib)
COc1ccc(C2CC(c3ccc(OC)cc3)n3nc(N)nc3N2)cc1 (stereo unspecified)	none
COCCn1c(SCc2nc3sc(C(=O)OC)c(C)c3c(=O)[nH]2)nc2ccccc21	CYP2C19 inh 73.9, CYP2C9 inhib 91.4
COc1ccccc1-c1nnc(SCC(=O)c2ccc(C3CCCCC3)cc2)n1Cc1ccco1	CYP2C19 inh 80, CYP2C9 inhib 86
COc1ccc(NC(=O)CN2C(=O)C(C)Oc3ccccc32)cc1 (stereo unspecified)	none
Cc1nnc(SCC(=O)c2ccccc2)n1Cc1ccccc1	none (no result: CYP2C19 inh, CYP2C19 act, CYP2C9 act, CYP2C9 inhib)
O=S(=O)(Nc1nc2ccccc2s1)c1ccc(Cl)s1	Mac1 fbg inh 74, CYP2C19 inh 65, CYP2C9 inhib 95
CCn1nc(C(=O)N[C@@H](CCSC)c2nc3ccccc3[nH]2)c2ccccc2c1=O	CYP2C19 inh 64, CYP2C9 inhib 96
COc1ccc(C(=O)N2CCCC2)cc1	none
Cc1ccccc1S(=O)(=O)Cc1ccc(C(=O)N2CCN(c3ccc(F)cc3)CC2)o1	none
CCNC(=O)C1CCCN1S(=O)(=O)c1ccc(OC)cc1 (stereo unspecified)	none
COC(=O)C1=C(CN2CCCc3ccccc32)NC(=O)NC1c1ccc(F)cc1 (stereo unspecified)	CYP2C19 inh 72
COc1ccc(NC(=O)Cn2c(=O)sc3ccccc32)c(OC)c1	CYP2C19 inh 90.3
O=C(Nc1ccc(Br)cc1F)c1sccc1-n1cccc1	none
CCOC(=O)CN1C(=O)C(=O)c2cccc(C)c21	none
O=C(CSc1nnc(-c2ccc(Cl)cc2)o1)N1CCN(c2ccccc2)CC1	none
O=[N+]([O-])c1c(C(Cl)Cl)nn(-c2ccccc2)c1N1CCCC1	CYP2C19 inh 56
CCOc1ccc(-n2c(SC(C)C)nc3c(c2=O)SCC3)cc1	none
Cn1cnnc1SCc1ccc(-c2ccc(Br)cc2)o1	CYP2C19 inh 93, CYP2C9 inhib 56
CCOC(=O)c1sc(C)c2c1NC(C)(c1ccccc1)NC2=O (stereo unspecified)	CYP2C9 inhib 68
C=CCNc1nc(Cl)nc(Nc2ccc(OCC)cc2)n1	none (no result: CYP2C19 inh, CYP2C19 act, CYP2C9 act, CYP2C9 inhib)
COCCNC(=O)CN(c1ccc(C)cc1)S(=O)(=O)c1ccc(SC)cc1	CYP2C19 inh 98, CYP2C9 inhib 77
O=S(=O)(NCc1cccnc1)c1cccc2cccnc12	none
COc1ccc(C2=NN3C(=O)c4c(ccc(OC)c4OC)C3C2)cc1 (stereo unspecified)	none
COc1ccc(-c2nc(C#N)c(NCc3ccccc3Cl)o2)cc1OC	none
COc1ccc2c(c1)-c1c(sn(-c3ccc(OC)c(OC)c3)c1=S)C(C)(C)N2	CYP2C9 inhib 59 (no result: Mac1 fbg inh, Mac1 fbg enh)
O=C(CCCC(=O)N(CC(=O)NC1CCCC1)Cc1ccccc1)Nc1ccccn1	CYP2C9 inhib 50
CCOc1ccc(OCC)c(NS(=O)(=O)c2ccc3c(c2)CCN3C(=O)C2CCC2)c1	CYP2C9 inhib 79.3
Cc1csc2nc(CNC(=O)c3cccc(C(F)(F)F)c3)cn12	CYP2C9 act 2
CC(Oc1cccc(Cl)c1)C(=O)NCCCCc1ccccc1 (stereo unspecified)	none (no result: CYP2C19 inh, CYP2C19 act, CYP2C9 act, CYP2C9 inhib)
O=C(CSc1nccn1-c1ccc(F)cc1)NCc1ccc2c(c1)OCO2	CYP2C19 inh 92, CYP2C9 inhib 80
CC(C)c1ccc(OCC(O)CN2CCN(c3ccccc3)CC2)cc1 (stereo unspecified)	none
Cc1cc(C(=O)N2CCC(Cc3ccccc3)CC2)ccc1[N+](=O)[O-]	CYP2C19 inh 78 (no result: Mac1 fbg inh, Mac1 fbg enh)
CCOc1cc(/C=N/n2cnnc2)ccc1OCC(=O)Nc1ccccc1OC	CYP2C19 inh 54.1, CYP2C9 inhib 69.7
Cc1ccc(Oc2ccccc2/C=N/O)cc1	CYP2C19 inh 82
O=C(ONc1ccc(N=NC(=O)c2ccccc2O)cc1)c1ccccc1	CYP2C19 inh 84.3, CYP2C9 inhib 71.0
Cc1nc2ccccc2c(=O)n1N	CYP2C19 inh 77, CYP2C9 inhib 97
Cc1ccc(S(=O)(=O)N/N=C\c2cc([N+](=O)[O-])ccc2Cl)cc1	CYP2C19 inh 62
Cn1nnnc1SCc1cccc(CSc2nnnn2C)n1	CYP2C19 inh 98
Cc1cccc(CN2C(=O)N/C(=C/c3ccc(C)s3)C2=O)c1	none
O=C(CSc1ncccn1)n1c2c(c3ccccc31)CCCC2	CYP2C9 act 2.1
COc1ccccc1C(OC(=O)c1cccs1)C(=O)NCC1CCCO1 (stereo unspecified)	none (no result: Mac1 fbg inh, Mac1 fbg enh)
COc1cc2c(cc1OC)CN(C(=O)CCCN1C(=O)c3ccccc3C1=O)CC2	none
C=CCn1c(NC(=O)c2ccc(Br)o2)c(S(=O)(=O)c2ccccc2)c2nc3ccccc3nc21	CYP2C9 inhib 53
Cc1ccc(NC(=O)NC(=O)CN2C(=O)NC3(CCc4ccccc43)C2=O)c(C)c1 (stereo unspecified)	none
COc1ccc(CNC(=O)CCCn2c(SCC#N)nc3cc4c(cc3c2=O)OCO4)cc1	CYP2C19 inh 54, CYP2C9 inhib 80 (no result: Mac1 fbg inh, Mac1 fbg enh)
COc1ccc(-c2nc(CS(=O)CC(=O)NC3CCCc4ccccc43)c(C)o2)cc1OC (stereo unspecified)	CYP2C19 inh 56, CYP2C9 inhib 88
Cc1ccc(C(=O)NC(=S)Nc2ccc(S(=O)(=O)N(C)c3ccccc3)cc2)cc1	none
O=C(CSc1n[nH]c(=O)n1C1CC1)Nc1cc(Cl)ccc1Oc1ccccc1	CYP2C19 inh 59, CYP2C9 inhib 83
Cc1cc(C)nc(SCCC(=O)Nc2cccc3ccccc23)n1	CYP2C9 act 2.5 (no result: Mac1 fbg inh, Mac1 fbg enh)
C=CCn1c(SCC(=O)Nc2ccc3c(c2)OCO3)nnc1-c1ccccc1OC	CYP2C19 inh 83.3, CYP2C9 inhib 89.3
c1ccc(Cc2nc(-c3ccccn3)no2)cc1	none
OC(Cn1cccn1)c1ccccc1 (stereo unspecified)	none
